The structures appear in SMILES notation. Active and inactive are the calls of the source.

Experiment [1] has as its system Human papillomavirus type 1a protein E7 (residues 44-93). The experiment is described as follows: small molecules binding HPV E7 44-93 – biochemical, small-molecule microarray, residues 44-93, 635 nm fluorescence, primary screen (AID 1108).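 Further: E7 fragment applied at 1 µg/mL in TBST for 1 h at 4 C; score combines spot fluorescence with its signal to noise ratio.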 The note with it: fluorescence 635 nm, higher = more signal.
The nature of experiment [2]: hepatitis C replication reporter changes, two-sided – Huh7 cells, luciferase reporter, HCV replication inhibitor project, primary screen (AID 1109).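 Further: huh7 hepatoma cells harbouring a luciferase neomycin HCV replicon reporter; luciferase luminescence as measure of HCV replicon replication; test concentration not given here.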 The note with it: Huh7 HCV replicon luciferase reporter, 48 h; higher = more signal. (In general: Reporter assays use an easily measured gene product as a stand-in for the process of interest.)
The target in experiment [3] is Left-right determination factor 2 (Homo sapiens) (UniProt O00292). Nature of the experiment: small molecules binding LEFTY2 protein – biochemical, small-molecule microarray, 635 nm fluorescence scan, primary screen (AID 1110). To be noted: higher = more signal.
Sequence of Left-right determination factor 2 (Homo sapiens) (O00292 whole entry, looked up): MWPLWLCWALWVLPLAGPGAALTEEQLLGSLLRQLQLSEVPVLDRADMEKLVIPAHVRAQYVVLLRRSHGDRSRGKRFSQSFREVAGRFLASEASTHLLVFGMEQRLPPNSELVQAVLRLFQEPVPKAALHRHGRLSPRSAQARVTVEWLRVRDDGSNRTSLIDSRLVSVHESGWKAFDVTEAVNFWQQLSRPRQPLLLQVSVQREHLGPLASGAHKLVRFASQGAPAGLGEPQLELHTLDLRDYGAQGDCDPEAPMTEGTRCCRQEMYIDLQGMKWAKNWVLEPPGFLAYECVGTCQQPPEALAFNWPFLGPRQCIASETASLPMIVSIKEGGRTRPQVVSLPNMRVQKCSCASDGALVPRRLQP
In experiment [4] the target is Calmodulin-1 (Homo sapiens) (UniProt P0DP23). The experiment is described as follows: small molecules binding calmodulin-1 with EGTA – biochemical, small-molecule microarray, Cy5-labelled CALM1, profiling panel (AID 1111).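 Further: labelled calmodulin applied in Tris saline Tween buffer holding calcium plus EGTA and DTT.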 The note with it: Cy5-CALM1 binding fluorescence, higher = more signal.
The target is the same in experiment [5]. Nature of the experiment: small molecules binding Ca-loaded calmodulin-1 – biochemical, small-molecule microarray, Cy5-labelled CALM1, plus calcium, artefact control for SMM control-protein annotation, profiling panel (AID 1112).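 Further: score merges spot fluorescence with signal to noise from triplicate slides.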 To be noted: Cy5-CALM1 binding fluorescence, higher = more signal.
Experiment [6] is described as follows: probe aWnt5a binding to arrayed compounds – biochemical, biotinylated probe, 635/667 nm fluorescence, primary screen (AID 1113).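 Further: score merges 667 nm fluorescence intensity with signal-to-noise per printed feature.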 The note with it: small-molecule microarray, higher = more signal.
Experiment [7] is described as follows: probe aShh binding to arrayed compounds – biochemical, biotinylated probe, 635/667 nm fluorescence, primary screen (AID 1114).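 Further: probe is biotin-labelled aShh protein from a stem cell growth factor screen; measures binding of labelled protein to compounds printed on the slide; score merges feature fluorescence at 667 nm with signal-to-noise.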 The note with it: small-molecule microarray, higher = more signal.
Experiment [8] can be described thus: probe aNog binding to arrayed compounds – biochemical, biotinylated probe, 635/667 nm fluorescence, primary screen (AID 1115).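 Further: probe is biotinylated aNog protein used at 0.15 µg/mL for 1 h at 4 C; z-score combines 667 nm fluorescence of each spot with its signal to noise.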 To be noted: small-molecule microarray, higher = more signal.
The target in experiment [9] is Torsin-1A-interacting protein 1 (Homo sapiens) (UniProt Q5JTV8). The experiment is described as follows: compound microarray binding of lysate hLAP1 – cell lysate, small-molecule microarray, COS7 lysate, 635/667 nm fluorescence, primary screen (AID 1116). To be noted: 635 nm fluorescence, higher = more signal.
Sequence of Torsin-1A-interacting protein 1 (Homo sapiens) (Q5JTV8 whole entry, looked up): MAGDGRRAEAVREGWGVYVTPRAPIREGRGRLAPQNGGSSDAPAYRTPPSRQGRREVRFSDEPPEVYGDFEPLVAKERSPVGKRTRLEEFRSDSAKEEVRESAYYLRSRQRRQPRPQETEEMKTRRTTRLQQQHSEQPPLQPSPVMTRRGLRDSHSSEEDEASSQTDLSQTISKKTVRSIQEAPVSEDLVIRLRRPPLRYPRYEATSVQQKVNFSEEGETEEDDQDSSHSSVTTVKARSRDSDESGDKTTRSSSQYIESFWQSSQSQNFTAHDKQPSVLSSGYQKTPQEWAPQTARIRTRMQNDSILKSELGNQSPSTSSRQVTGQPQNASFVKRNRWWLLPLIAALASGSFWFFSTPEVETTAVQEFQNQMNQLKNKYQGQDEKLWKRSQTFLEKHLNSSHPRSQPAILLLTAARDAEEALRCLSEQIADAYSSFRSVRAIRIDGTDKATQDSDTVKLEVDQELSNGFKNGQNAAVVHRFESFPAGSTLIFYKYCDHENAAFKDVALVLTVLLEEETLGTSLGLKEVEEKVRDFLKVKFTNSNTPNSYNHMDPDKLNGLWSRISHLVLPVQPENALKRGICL
Experiment [10] addresses Alpha-bungarotoxin (Bungarus multicinctus) (UniProt P60615). Nature of the experiment: compounds binding labelled alpha-BTX control protein – biochemical, small-molecule microarray, Alexa647 label, 635/667 nm fluorescence, artefact control for SMM control protein annotation, profiling panel (AID 1117). To be noted: alpha-BTX-A647 binding fluorescence, higher = more signal.

For the next experiment, the target named is Albumin (Bos taurus) (UniProt P02769). The experiment is described as follows: compounds binding labelled BSA control protein – biochemical, small-molecule microarray, Alexa647 label, 635/667 nm fluorescence, artefact control for SMM control protein annotation, profiling panel (AID 1118).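 Further: score merges 667 nm emission intensity and signal-to-noise per printed compound spot.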 To be noted: BSA-A647 binding, fluorescence 635 nm, higher = more signal.
Sequence of Albumin (Bos taurus) (P02769 whole entry, looked up): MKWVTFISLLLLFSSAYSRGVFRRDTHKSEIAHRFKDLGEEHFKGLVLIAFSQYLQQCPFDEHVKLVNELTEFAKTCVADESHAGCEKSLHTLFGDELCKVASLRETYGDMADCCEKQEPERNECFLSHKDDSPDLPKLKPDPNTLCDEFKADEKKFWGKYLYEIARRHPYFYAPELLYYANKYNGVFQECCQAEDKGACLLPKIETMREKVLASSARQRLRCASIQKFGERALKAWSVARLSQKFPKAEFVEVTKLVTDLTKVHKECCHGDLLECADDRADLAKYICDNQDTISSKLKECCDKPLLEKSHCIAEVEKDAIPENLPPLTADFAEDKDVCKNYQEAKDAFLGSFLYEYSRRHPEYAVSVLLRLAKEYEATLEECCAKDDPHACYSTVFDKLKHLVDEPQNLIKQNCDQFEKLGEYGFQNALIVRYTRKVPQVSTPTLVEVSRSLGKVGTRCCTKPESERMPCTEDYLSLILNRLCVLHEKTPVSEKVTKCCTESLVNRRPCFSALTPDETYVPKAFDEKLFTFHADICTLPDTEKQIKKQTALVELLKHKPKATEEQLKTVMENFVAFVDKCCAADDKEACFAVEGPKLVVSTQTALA

Experiment [11] in a line: probe aXIP binding to arrayed compounds – biochemical, NeuroSMM set, 635/667 nm fluorescence, primary screen (AID 1119).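 Further: probe is the protein aXip251-270 applied at 1 µg/mL to compound-printed slides; binding of probe to printed compounds measured as 667 nm fluorescence plus signal to noise.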 To be noted: small-molecule microarray, higher = more signal, called active from +8 up or from −8 down.
The nature of experiment [12]: probe aNOTCH3 binding on compound microarray – biochemical, small-molecule microarray, 635/667 nm fluorescence, primary screen (AID 1120).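 Further: probe is a biotin-tagged antibody raised against NOTCH3 rather than NOTCH3 protein; score merges spot fluorescence near 667 nm with spot signal to noise.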 To be noted: higher = more signal.
Experiment [13] can be described thus: probe aNOTCH2 binding on compound microarray – biochemical, small-molecule microarray, 635/667 nm fluorescence, primary screen (AID 1121).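 Further: score merges feature fluorescence read at 667 nm with its signal to noise.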 The note with it: higher = more signal.
Experiment [14] addresses Carbonic anhydrase 2 (Homo sapiens) (UniProt P00918). Nature of the experiment: compounds binding carbonic anhydrase 2 – biochemical, small-molecule microarray, Alexa647-labelled CAII, profiling panel (AID 1122). To be noted: CAII-A647 binding fluorescence, higher = more signal.
The nature of experiment [15]: COS7 lysate on small-molecule microarray, probe aHis, 635 nm (AID 1123).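 Further: z-score combines 667nm fluorescence intensity with signal-to-noise per printed compound spot.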 The note with it: COS7 cell lysate, fluorescence, higher = more signal.
Experiment [16] can be described thus: probe aLAP1 signal on lysate-treated microarray – cell lysate, small-molecule microarray, COS7 lysate, primary screen (AID 1124).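 Further: lysate comes from COS7 cells expressing LAP1 and is applied at 0.3 µg/mL; score merges spot fluorescence near 667 nm with signal-to-noise over triplicate slides.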 To be noted: probe aLAP1, fluorescence, higher = more signal.
Another experiment concerns Sam68 (KHDRBS1). Nature of the experiment: compounds binding KHDRBS1 protein – biochemical, small-molecule microarray, 635 nm fluorescence, primary screen (AID 1125).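 Further: score merges 667 nm channel intensity with signal to noise over triplicate slides.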 To be noted: higher = more signal.
Experiment [17] has as its system Chordin-like protein 2 (CHRDL2). The experiment is described as follows: compounds binding chordin-like 2 – biochemical, small-molecule microarray, 635 nm fluorescence, primary screen (AID 1126).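 Further: printed compound slides probed with Chrdl2 protein at 4 µg/mL for 1 h at 4 C; score merges 667 nm emission intensity with signal to noise over three replicate slides.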 To be noted: fluorescence 635 nm, higher = more signal.
Experiment [18] deals with Concanavalin-A (Canavalia ensiformis) (UniProt P02866). The experiment is described as follows: compounds binding concanavalin A lectin – biochemical, small-molecule microarray, Alexa647 label, 635 nm, artefact control for SMM control protein annotation, primary screen (AID 1127).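 Further: z combines 667 nm emission intensity with signal-to-noise across three replicate slides.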 To be noted: ConA-A647 binding fluorescence, higher = more signal.
Sequence of Concanavalin-A (Canavalia ensiformis) (P02866 whole entry, looked up): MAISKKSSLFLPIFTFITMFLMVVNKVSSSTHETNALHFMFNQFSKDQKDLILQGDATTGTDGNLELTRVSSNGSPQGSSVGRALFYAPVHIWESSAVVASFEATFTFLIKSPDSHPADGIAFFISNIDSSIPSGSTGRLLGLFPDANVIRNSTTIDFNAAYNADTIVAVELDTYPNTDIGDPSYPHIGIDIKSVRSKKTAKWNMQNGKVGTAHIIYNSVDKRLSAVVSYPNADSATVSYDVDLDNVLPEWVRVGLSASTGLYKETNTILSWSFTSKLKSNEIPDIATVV

Sequence of Alpha-bungarotoxin (Bungarus multicinctus) (P60615 whole entry, looked up): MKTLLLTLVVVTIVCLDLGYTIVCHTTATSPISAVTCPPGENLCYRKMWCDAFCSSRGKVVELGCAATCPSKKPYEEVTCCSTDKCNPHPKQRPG

For `COC(=O)[C@@]1(Cc2ccc(OC)cc2)[C@H]2c3cc(C(=O)N(C)C)n(CCc4c[nH]c5ccc(O)cc45)c3C[C@H]2CN1C(=O)c1ccccc1`, the composite z-score in [1] is 1.06; in [3], -0.217; in experiment [4] it was 1.83; in [5], 1.25; in experiment [6], -0.0196; in [7], 0.488. The composite z-score in experiment [8] amounted to 2.27; in experiment [9] it was 1.3; in experiment [10], 1.28; with Albumin (Bos taurus), 0.932; in [12], 0.403; in experiment [13], 0.357. The composite z-score turned out to be 0.745 in [14]; 2.88 in [15]; 1.27 in experiment [16]; 1.34 in the experiment with Sam68 (KHDRBS1); 0.121 in experiment [17]; 1.17 in [18]. Moreover, the z-score in experiment [2] is -0.0903. Moreover, in experiment [11], the composite Z-score is 0.258 (inactive).
For the compound `Cc1ccc(S[C@]2(C(=O)NC(C)C)CC(=O)N(C3Cc4ccccc4C3)[C@@H]2c2ccc(CO)cc2I)cc1`, the composite z-score in experiment [1] is -0.803; in experiment [3], -2.04; in experiment [4] it was -0.625; in experiment [5], -1.08; in experiment [6] it was -0.596; in experiment [7], -0.291. In addition, the composite z-score in experiment [8] is -1.12; in experiment [9], -0.664; in [10], -0.365; with Albumin (Bos taurus), -0.25; in [12], -0.641; in [13] it was -0.359. The composite z-score was 0.825 in experiment [14]; 3.04 in [15]; 0.387 in [16]; 0.318 in the experiment on Sam68 (KHDRBS1); 0.02 in experiment [17]; -0.181 in experiment [18]. In experiment [2], this compound came in with a z-score of -2.19. Also, in experiment [11], the composite Z-score is 0.0777 (inactive).
Consider `C[N+](C)(C)CCCC[C@@H]1NC(=O)[C@@H]2C[C@H](C(=O)O)[C@H](c3ccc(O)cc3)N2C1=O`, for which the composite z-score in experiment [1] is -3.49; in experiment [3], -0.566; in experiment [4], -0.0386; in experiment [5] it was 0.305; in experiment [6], -0.197; in experiment [7] it was -0.141. In addition, the composite z-score in [8] is -0.359; in experiment [9], 0.136; in [10], 0.0213; with Albumin (Bos taurus), 0.594; in experiment [12], -0.223; in experiment [13], -0.0798. Besides, the composite z-score is 0.381 in [14]; -0.555 in experiment [15]; -0.534 in [16]; -2.19 in the experiment with Sam68 (KHDRBS1); -0.827 in experiment [17]; 0.0317 in experiment [18]. The compound also registered a z-score in experiment [2] of 0.964. The composite Z-score in experiment [11] is -0.238 (inactive).
`CC(C)N1C(=O)[C@@]2(c3ccc([N+](=O)[O-])cc3)CC(=O)N(C3CCCCC3)[C@@H]2c2ccc(CO)cc21`: the composite z-score in experiment [1] is -0.242; in experiment [3], 0.11; in experiment [4] it was -0.561; in [5] it was -0.593; in experiment [6], -0.1; in experiment [7] it was -0.0553. Also, the composite z-score in experiment [8] is -0.305; in experiment [9] it was 0.214; in experiment [10], 0.329; in the experiment with Albumin (Bos taurus), -0.545; in [12], -0.215; in experiment [13], -0.12. Besides, the composite z-score is 0.222 in experiment [14]; -0.0857 in experiment [15]; 0.398 in experiment [16]; 0.123 in the experiment on Sam68 (KHDRBS1); 0.208 in experiment [17]; 0.684 in experiment [18]. For the same compound, in experiment [2], the z-score was found to be 0.711. Besides, the composite Z-score in experiment [11] was 0.633 (inactive).
Turning to `O=C1C2C=CC(C(O)c3cc(C(F)(F)F)cc(C(F)(F)F)c3)N(Nc3ccc([N+](=O)[O-])cc3)C2C(=O)N1c1ccccc1` (stereo not given), the composite z-score is 1.42 in experiment [1]; 0.511 in [3]; 1.65 in experiment [4]; 0.311 in [5]; 0.055 in experiment [6]; -0.224 in experiment [7]. Besides, the composite z-score is 0.605 in experiment [8]; 0.185 in experiment [9]; 1.59 in experiment [10]; 0.888 with Albumin (Bos taurus); 0.37 in experiment [12]; -0.0523 in experiment [13]. The composite z-score in [14] was 0.616; in experiment [15], 2.74; in experiment [16], -0.0967; in the experiment on Sam68 (KHDRBS1) it was 1.33; in experiment [17], -0.298; in experiment [18] it was 1.15. The compound further registered a z-score in [2] of -3.71. Further, the composite Z-score in [11] is -0.311 (inactive).

The values are drawn from PubChem BioAssay.
